The results in this text go back to the supplement of paper PMC12350171.

Holding throughout (details): 20 µM
Assay [1] has as its system Salmonella enterica typhimurium. The experiment in a line: growth AUC normalised to DMSO control (fraction of control); higher = less growth inhibition, active = hit call of the paper. Summed up: (§1)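 Pathogens were passaged twice under anaerobic conditions, then inoculated into pre-reduced mGAM plates at a starting OD578 of 0.01, with compound at 20 μM and 1% DMSO, and sealed with breathable membranes. For Haemophilus parainfluenzae, the medium was supplemented with hemin and NAD. OD578 was read every hour for 24 h in three biological replicates. Growth-curve AUC was calculated by the trapezoidal rule up to the exponential-to-stationary transition and normalised to DMSO controls on the same plate.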

The subject of assay [2] is Shigella flexneri. Described as above. The method in brief: as §1
Assay [3] concerns Vibrio cholerae. The description is as above. Summed up:
as §1

The test system of assay [4] is Yersinia pseudotuberculosis. Described as above. The method in brief:
as §1

Assay [5] has as its system P. vulgatus RND KO. The experiment in a line: growth AUC normalised to DMSO control (median) (fraction of control); higher = less growth inhibition, active = hit call of the paper. The method in brief:
(§2)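 Area under the growth curve, calculated by the trapezoidal rule up to entry into stationary phase, was normalised to vehicle wells on the same plate. Strains had been passaged twice overnight without oxygen and then grown in mGAM in 96-well plates from OD578 0.01, each with an approved-drug library compound at 20 μM in 1% DMSO. OD578 was read hourly over 24 h in an anaerobic incubator, and the median of three biological replicates is given.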

For assay [6], the system named is P. vulgatus WT. The description is as above. The method in brief:
as §2

The test system of assay [7] is S. enterica typhimurium WT. The assay is described as above. The method in brief:
as §2

Assay [8] has as its system S. enterica typhimurium tolC KO. The description is as above. Summed up: as §2

Structures can show the parent of a compound that is named as a salt. Unmarked numbers belong to inactive results.
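For growth AUC normalised to DMSO control (median) in this document: active when median AUC fell below 0.1.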

For the compound `CC(=O)O[C@H]1C[C@@]2(C)[C@@H](C[C@@H](O)[C@H]3[C@@]4(C)CC[C@@H](O)[C@@H](C)[C@@H]4CC[C@@]32C)/C1=C(\CCC=C(C)C)C(=O)O` [Fusidic acid sodium salt], the “growth AUC normalised to DMSO control” value in assay [1] was 0.997; in assay [2] it was 0.974; in assay [3], 0.927; in assay [4] it was 0.824 (active); in assay [5], 0.0166 (active); in assay [6], 0.0143 (active). In addition, the figures for the “growth AUC normalised to DMSO control” value in assay [7] and in assay [8] were 0.989 and 0.0407 (active), respectively.
As to `NC(=O)c1ncn([C@@H]2O[C@H](CO)[C@@H](O)[C@H]2O)n1` [Ribavirin], the “growth AUC normalised to DMSO control” value in assay [1] was 0.995; in assay [2], 0.949; in assay [3] it was 0.983; in assay [4] it was 0.952; in assay [5], 0.987; in assay [6], 1. The results for the “growth AUC normalised to DMSO control” value in assay [7] and in assay [8] were 0.98 and 0.988, respectively.
With `CCCCOc1ccc(OCCCN2CCOCC2)cc1` [Pramoxine hydrochloride], the “growth AUC normalised to DMSO control” value in assay [1] was 0.998; in assay [2], 1.01; in assay [3] it was 1; in assay [4] it was 0.983; in assay [5], 1.04; in assay [6], 1.03. Besides, the “growth AUC normalised to DMSO control” value in assay [7] is 1; in assay [8], 0.988.
On to `CN1CCC(OC(c2ccccc2)c2ccccc2)CC1` [Diphenylpyraline hydrochloride], for which the “growth AUC normalised to DMSO control” value in assay [1] is 0.988; in assay [2], 0.996; in assay [3] it was 0.962; in assay [4], 0.987; in assay [5] it was 0.994; in assay [6], 1. The “growth AUC normalised to DMSO control” value was 0.987 in assay [7] and 0.983 in assay [8].
Take `CCOc1cc(CC(=O)N[C@@H](CC(C)C)c2ccccc2N2CCCCC2)ccc1C(=O)O` [Repaglinide]: the “growth AUC normalised to DMSO control” value in assay [1] is 1.03; in assay [2] it was 1.06; in assay [3], 1.07; in assay [4] it was 1.02; in assay [5], 0.956; in assay [6] it was 1.01. Further, the “growth AUC normalised to DMSO control” value in assay [7] was 1.01; in assay [8], 0.981.
For the compound `CN1C2CCCC1CC(NC(=O)c1nn(C)c3ccccc13)C2` (stereo unspecified) [Granisetron], the “growth AUC normalised to DMSO control” value in assay [1] was 1; in assay [2] it was 1.02; in assay [3], 1.01; in assay [4] it was 1; in assay [5], 1; in assay [6], 0.987. Further, the “growth AUC normalised to DMSO control” value in assay [7] was 0.982; in assay [8], 1.
For the compound `COc1cc2nc(N3CCN(C(=O)c4ccco4)CC3)nc(N)c2cc1OC` [Prazosin hydrochloride], the “growth AUC normalised to DMSO control” value in assay [1] is 0.993; in assay [2] it was 0.984; in assay [3] it was 1; in assay [4] it was 1.01; in assay [5], 1; in assay [6], 1. The “growth AUC normalised to DMSO control” value in assay [7] was 0.993; in assay [8] it was 0.97.
